Measurements as given in paper PMC9838217, “Structure of SALL4 zinc finger domain reveals link between AT-rich DNA binding and Okihiro syndrome”.
Substitutions are numbered along the chain they refer to.

How the values were obtained:
Experiment in all cases: HT-SELEX; high values mean tight binding
Conditions in all cases: protein: recombinant; vector His6-GST; dsDNA, one strand shown
[1] = target: T1, SALL4 ZFC4 WT (HT-SELEX) (Mus musculus, UniProt Q8BX22 870-940)
T1 sequence: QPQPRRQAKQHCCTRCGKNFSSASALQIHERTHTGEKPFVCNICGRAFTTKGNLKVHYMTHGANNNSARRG
Outline: (§1)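 Library DNA (1.5 µg in cycle one, 200 ng in later cycles) was incubated with 1 µg of purified recombinant mouse SALL4 zinc finger cluster 4, residues 870–940, in 100 µl buffer (10 mM Tris–HCl pH 7.5, 50 mM NaCl, poly(dI-dC), DTT) at room temperature for 10 min. Up to 6 rounds of Ni2+ bead capture, washing, PCR amplification and reselection were run in triplicate. Reads from MiSeq sequencing were scanned for 6-mers. For each canonical k-mer, binding signal is its read fraction as fold change versus the original random library.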

[2] = target: T2, SALL4 ZFC4 R900W (HT-SELEX) (Mus musculus, UniProt Q8BX22 870-940, R900W)
T2 sequence: T1 sequence with R31W
Outline: as §1

[3] = target: T3, SALL4 ZFC4 G921D (HT-SELEX) (Mus musculus, UniProt Q8BX22 870-940, G921D)
T3 sequence: T1 sequence with G52D
Outline: as §1

Sequence | binding signal [1] | binding signal [2] | binding signal [3]
CCCATA | 0.844 ± 0.0635 fold-change vs cycle 0 | 0.917 ± 0.0435 fold-change vs cycle 0 | 0.905 ± 0.0367 fold-change vs cycle 0
CTCAGC | 0.369 ± 0.0266 fold-change vs cycle 0 | 0.414 ± 0.0118 fold-change vs cycle 0 | 0.525 ± 0.071 fold-change vs cycle 0
GATAGC | 0.692 ± 0.0348 fold-change vs cycle 0 | 0.798 ± 0.0237 fold-change vs cycle 0 | 0.8754 ± 0.00393 fold-change vs cycle 0
ACTCAC | 0.877 ± 0.0278 fold-change vs cycle 0 | 0.97 ± 0.0118 fold-change vs cycle 0 | 1.02 ± 0.0114 fold-change vs cycle 0
CATGAG | 0.884 ± 0.0345 fold-change vs cycle 0 | 0.992 ± 0.0188 fold-change vs cycle 0 | 1.03 ± 0.0481 fold-change vs cycle 0
AGTTTG | 1.14 ± 0.0447 fold-change vs cycle 0 | 1.23 ± 0.039 fold-change vs cycle 0 | 1.22 ± 0.0352 fold-change vs cycle 0
GCAACC | 0.327 ± 0.0217 fold-change vs cycle 0 | 0.365 ± 0.0107 fold-change vs cycle 0 | 0.503 ± 0.0559 fold-change vs cycle 0
AAGAGG | 0.855 ± 0.0331 fold-change vs cycle 0 | 1.01 ± 0.0625 fold-change vs cycle 0 | 0.999 ± 0.0313 fold-change vs cycle 0
AAAAGG | 1.08 ± 0.0719 fold-change vs cycle 0 | 1.25 ± 0.064 fold-change vs cycle 0 | 1.18 ± 0.0579 fold-change vs cycle 0
CACCTA | 0.824 ± 0.0556 fold-change vs cycle 0 | 0.915 ± 0.0444 fold-change vs cycle 0 | 0.976 ± 0.0474 fold-change vs cycle 0
AACCCT | 0.85 ± 0.042 fold-change vs cycle 0 | 0.958 ± 0.0297 fold-change vs cycle 0 | 0.971 ± 0.0387 fold-change vs cycle 0
CTCACA | 0.786 ± 0.0522 fold-change vs cycle 0 | 0.895 ± 0.0341 fold-change vs cycle 0 | 0.9459 ± 0.00888 fold-change vs cycle 0
ACCGGT | 0.368 ± 0.0353 fold-change vs cycle 0 | 0.438 ± 0.0164 fold-change vs cycle 0 | 0.518 ± 0.0665 fold-change vs cycle 0
CTTACA | 1.41 ± 0.0514 fold-change vs cycle 0 | 1.55 ± 0.0884 fold-change vs cycle 0 | 1.43 ± 0.0941 fold-change vs cycle 0
ATAAAC | 2.24 ± 0.173 fold-change vs cycle 0 | 2.02 ± 0.13 fold-change vs cycle 0 | 1.76 ± 0.163 fold-change vs cycle 0
AATACT | 2.02 ± 0.117 fold-change vs cycle 0 | 1.99 ± 0.126 fold-change vs cycle 0 | 1.82 ± 0.161 fold-change vs cycle 0
CTTTCC | 0.771 ± 0.025 fold-change vs cycle 0 | 0.935 ± 0.0213 fold-change vs cycle 0 | 0.967 ± 0.0233 fold-change vs cycle 0
AATGGT | 1.28 ± 0.0798 fold-change vs cycle 0 | 1.35 ± 0.0595 fold-change vs cycle 0 | 1.32 ± 0.061 fold-change vs cycle 0
AACCTT | 1.35 ± 0.0624 fold-change vs cycle 0 | 1.5 ± 0.0445 fold-change vs cycle 0 | 1.39 ± 0.0775 fold-change vs cycle 0
GAGCAC | 0.415 ± 0.0413 fold-change vs cycle 0 | 0.537 ± 0.0508 fold-change vs cycle 0 | 0.674 ± 0.0417 fold-change vs cycle 0

Sequence | binding signal [1] | binding signal [2] | binding signal [3]
AGGTGC | 0.324 ± 0.00829 fold-change vs cycle 0 | 0.389 ± 0.0132 fold-change vs cycle 0 | 0.519 ± 0.0738 fold-change vs cycle 0
GATGCA | 0.68 ± 0.0339 fold-change vs cycle 0 | 0.75 ± 0.0294 fold-change vs cycle 0 | 0.848 ± 0.0393 fold-change vs cycle 0
ATCATA | 2.91 ± 0.29 fold-change vs cycle 0 | 2.08 ± 0.118 fold-change vs cycle 0 | 1.88 ± 0.177 fold-change vs cycle 0
ATCGTC | 0.685 ± 0.0177 fold-change vs cycle 0 | 0.755 ± 0.0322 fold-change vs cycle 0 | 0.852 ± 0.0307 fold-change vs cycle 0
CAATTG | 1.09 ± 0.0289 fold-change vs cycle 0 | 1.247 ± 0.0104 fold-change vs cycle 0 | 1.28 ± 0.0217 fold-change vs cycle 0
TGAGCA | 0.639 ± 0.0443 fold-change vs cycle 0 | 0.737 ± 0.0106 fold-change vs cycle 0 | 0.843 ± 0.0202 fold-change vs cycle 0
CCATAC | 0.84 ± 0.0342 fold-change vs cycle 0 | 0.88 ± 0.0149 fold-change vs cycle 0 | 0.931 ± 0.0299 fold-change vs cycle 0
AGAGAC | 0.8 ± 0.0496 fold-change vs cycle 0 | 0.927 ± 0.0137 fold-change vs cycle 0 | 0.985 ± 0.0357 fold-change vs cycle 0
AATCCC | 0.882 ± 0.0212 fold-change vs cycle 0 | 0.932 ± 0.0228 fold-change vs cycle 0 | 0.963 ± 0.0176 fold-change vs cycle 0
AAGCCA | 0.541 ± 0.0136 fold-change vs cycle 0 | 0.628 ± 0.0233 fold-change vs cycle 0 | 0.751 ± 0.0535 fold-change vs cycle 0
ACAACT | 1.25 ± 0.0434 fold-change vs cycle 0 | 1.37 ± 0.0317 fold-change vs cycle 0 | 1.38 ± 0.0748 fold-change vs cycle 0
CGCAAA | 0.335 ± 0.00942 fold-change vs cycle 0 | 0.376 ± 0.0263 fold-change vs cycle 0 | 0.498 ± 0.0731 fold-change vs cycle 0
CCTAGA | 0.844 ± 0.0425 fold-change vs cycle 0 | 0.937 ± 0.0552 fold-change vs cycle 0 | 0.97 ± 0.04 fold-change vs cycle 0
GCTACC | 0.35 ± 0.0217 fold-change vs cycle 0 | 0.419 ± 0.0155 fold-change vs cycle 0 | 0.543 ± 0.0413 fold-change vs cycle 0
CATTCG | 0.667 ± 0.027 fold-change vs cycle 0 | 0.769 ± 0.0521 fold-change vs cycle 0 | 0.847 ± 0.0186 fold-change vs cycle 0
ACACAC | 0.701 ± 0.0589 fold-change vs cycle 0 | 0.815 ± 0.0148 fold-change vs cycle 0 | 0.903 ± 0.0448 fold-change vs cycle 0
ACGTTG | 0.659 ± 0.0218 fold-change vs cycle 0 | 0.753 ± 0.0161 fold-change vs cycle 0 | 0.822 ± 0.0177 fold-change vs cycle 0
GGCTTA | 0.5567 ± 0.00529 fold-change vs cycle 0 | 0.656 ± 0.0181 fold-change vs cycle 0 | 0.763 ± 0.0358 fold-change vs cycle 0
GGGGGA | 0.31 ± 0.0219 fold-change vs cycle 0 | 0.349 ± 0.0327 fold-change vs cycle 0 | 0.439 ± 0.0654 fold-change vs cycle 0
ATTAGA | 2.12 ± 0.0407 fold-change vs cycle 0 | 2.08 ± 0.0537 fold-change vs cycle 0 | 1.85 ± 0.125 fold-change vs cycle 0

Sequence | binding signal [1] | binding signal [2] | binding signal [3]
GGTAAA | 1.19 ± 0.0123 fold-change vs cycle 0 | 1.3 ± 0.0352 fold-change vs cycle 0 | 1.23 ± 0.0522 fold-change vs cycle 0
AATGCC | 0.502 ± 0.015 fold-change vs cycle 0 | 0.5601 ± 0.00429 fold-change vs cycle 0 | 0.704 ± 0.0636 fold-change vs cycle 0
AATCCG | 0.616 ± 0.0217 fold-change vs cycle 0 | 0.698 ± 0.0254 fold-change vs cycle 0 | 0.798 ± 0.0327 fold-change vs cycle 0
CTACAA | 1.17 ± 0.0183 fold-change vs cycle 0 | 1.29 ± 0.0465 fold-change vs cycle 0 | 1.24 ± 0.0556 fold-change vs cycle 0
CCAAGG | 0.457 ± 0.0202 fold-change vs cycle 0 | 0.535 ± 0.0059 fold-change vs cycle 0 | 0.642 ± 0.0371 fold-change vs cycle 0
AAGCGA | 0.546 ± 0.0399 fold-change vs cycle 0 | 0.616 ± 0.0449 fold-change vs cycle 0 | 0.734 ± 0.0783 fold-change vs cycle 0
ACCGAG | 0.423 ± 0.0215 fold-change vs cycle 0 | 0.496 ± 0.0188 fold-change vs cycle 0 | 0.586 ± 0.0556 fold-change vs cycle 0
ACTTCG | 0.679 ± 0.0273 fold-change vs cycle 0 | 0.7885 ± 0.004 fold-change vs cycle 0 | 0.854 ± 0.0495 fold-change vs cycle 0
TTACAA | 2.01 ± 0.0785 fold-change vs cycle 0 | 2.03 ± 0.0849 fold-change vs cycle 0 | 1.81 ± 0.143 fold-change vs cycle 0
GGTAGA | 0.746 ± 0.0282 fold-change vs cycle 0 | 0.849 ± 0.0219 fold-change vs cycle 0 | 0.892 ± 0.0246 fold-change vs cycle 0
ATTTGC | 0.914 ± 0.0535 fold-change vs cycle 0 | 0.9 ± 0.0391 fold-change vs cycle 0 | 0.981 ± 0.0312 fold-change vs cycle 0
ATCCCC | 0.549 ± 0.0564 fold-change vs cycle 0 | 0.604 ± 0.0359 fold-change vs cycle 0 | 0.664 ± 0.0449 fold-change vs cycle 0
AAACAA | 1.75 ± 0.117 fold-change vs cycle 0 | 1.82 ± 0.0942 fold-change vs cycle 0 | 1.66 ± 0.151 fold-change vs cycle 0
CTAATC | 1.38 ± 0.0603 fold-change vs cycle 0 | 1.55 ± 0.0541 fold-change vs cycle 0 | 1.43 ± 0.0842 fold-change vs cycle 0
ACCCGT | 0.418 ± 0.0141 fold-change vs cycle 0 | 0.5 ± 0.0199 fold-change vs cycle 0 | 0.577 ± 0.0315 fold-change vs cycle 0
AGGTTG | 0.791 ± 0.0234 fold-change vs cycle 0 | 0.894 ± 0.0252 fold-change vs cycle 0 | 0.945 ± 0.0127 fold-change vs cycle 0
TCACCA | 0.829 ± 0.0293 fold-change vs cycle 0 | 0.931 ± 0.0104 fold-change vs cycle 0 | 0.988 ± 0.0172 fold-change vs cycle 0
ATAATA | 4.87 ± 0.591 fold-change vs cycle 0 | 2.66 ± 0.215 fold-change vs cycle 0 | 2.24 ± 0.293 fold-change vs cycle 0
CAATCG | 0.623 ± 0.00929 fold-change vs cycle 0 | 0.726 ± 0.0311 fold-change vs cycle 0 | 0.821 ± 0.0438 fold-change vs cycle 0
TATAAA | 3.97 ± 0.451 fold-change vs cycle 0 | 2.53 ± 0.209 fold-change vs cycle 0 | 2.14 ± 0.302 fold-change vs cycle 0
